The supplement of paper PMC6555819

Columns and labels:
Assay in all cases: PBM binding z-score (relative to random genomic background probes); higher = stronger binding; sequences stand for … in GC…GCGATTGACAGCGTAGAATGAAGG
[1] = system: PPARg:RXRa DBDmut IVT, anti-RXR (DBD mutation: RXRa K156A/R161A, NR concentration 270 nM, RXRa partner concentration 90 nM)
How it was run: (§1)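 Custom Agilent 4×180K protein-binding microarrays carried double-stranded probes. Their 34-nt variable regions held direct-repeat seeds, single-nucleotide variants, half-site ablations and random human genomic background sequences. Arrays were incubated 1 h with ligand-free nuclear receptor dimers in PBS pH 7.4, 2% milk, 0.02% Triton X-100, 1 mM DTT, 0.2 mg/mL BSA and 0.4 mg/ml salmon testes DNA. Antibodies against each partner (one per run) detected binding, and scanned fluorescence was regression-normalized. Binding z-scores use random background probes as reference.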

[2] = system: PPARg:RXRa IVT, anti-PPARg (NR concentration 270 nM, RXRa partner concentration 90 nM)
How it was run: as §1

[3] = system: PPARg DBDmut:RXRa IVT, anti-PPARg (DBD mutation: PPARg1 K132A/R137A, NR concentration 270 nM, RXRa partner concentration 90 nM)
How it was run: as §1

[4] = system: PPARg DBDmut IVT, anti-PPARg (DBD mutation: PPARg1 K132A/R137A, NR concentration 270 nM)
How it was run: as §1

[5] = system: PPARg homodimer (NR concentration 180 nM)
How it was run: as §1

[6] = system: PXR:RXRa (NR concentration 270 nM, RXRa partner concentration 90 nM)
How it was run: as §1

[7] = system: PXR homodimer (NR concentration 270 nM)
How it was run: as §1

[8] = system: RARa:RXR (NR concentration 270 nM, RXRa partner concentration 90 nM)
How it was run: as §1

[9] = system: RARa homodimer (NR concentration 270 nM)
How it was run: as §1

[10] = system: RARb:RXRa (NR concentration 270 nM, RXRa partner concentration 90 nM)
How it was run: as §1

Sequence	PBM binding z-score [1]	PBM binding z-score [2]	PBM binding z-score [3]	PBM binding z-score [4]	PBM binding z-score [5]	PBM binding z-score [6]	PBM binding z-score [7]	PBM binding z-score [8]	PBM binding z-score [9]	PBM binding z-score [10]
CCTCCTGGGCCAAAAAGGTCATTGATGCCGATAA	-0.0525	1.53	-0.96	-0.947	2.51	4.62	2.5	4.44	0.621	3.9
CCTTACGGGTCAAGGTCATAGCACGGGTGGTACG	1.92	4.64	0.493	-0.425	2.88	5.05	1.3	5.28	0.441	5
ATATGTAGGTTATCGGGTTATTCAGTTTGCGCAT	7.05	7.32	2.24	2.13	2.36	1.88	1.38	1.79	2.46	1.11
GCGACTGGGGAAAAGCAGGTTACCATAAGGTTGG	0.483	0.632	-0.499	-1.11	0.255	-0.0375	-0.35	0.407	-0.675	-0.16
ATCGAAAGGTCGTGAGGTGAGTGTACAGAAAGGC	0.429	2.63	1.08	0.59	1.74	3.17	0.525	3.97	1.08	4.04
GATACAGGGTCAAGGCCAGCGTACGCGTATTGAT	2.09	3.85	0.49	-0.316	2.29	3.48	0.372	4.36	1.03	4.52
CAGCCTAGGTCAGGGCCAATATAGGAGGAACGTT	1.3	1.88	-0.288	-1.23	0.413	0.404	-0.114	0.941	0.127	3.5
TCATATAGGTAAAAGGTGAAATTCGGTGTGGTAA	5.31	5.24	2.68	1.94	2.68	1.62	1.11	2.81	1.72	1.89
TGAATGAGGTTATAAGATCAGGGATCGTTGCAAA	0.979	1.86	1.31	0.477	0.305	0.783	0.0722	1.24	0.256	0.862
TAGTCTAGGTCATGGGCCAGTATACCACGCGAAC	5.8	6.96	3.12	2.31	2.49	1.57	0.209	2.78	0.751	3.95
TCGCGTAGGTTAGGGGCATTCAGAATGGCGTCGA	0.918	-0.148	-0.436	-0.621	-0.168	0.489	0.0303	0.615	-0.246	1.18
GGAACAAGGGCAAGTTGATAGCAGAGTTTGATGG	2.92	1.97	-0.205	-0.563	0.831	0.589	1.08	0.364	0.91	2.71
TAGCCTAGGTCATGCAGGCCAGTATAGTGTCGGC	1.84	2.9	0.61	0.0782	1.52	1.77	-0.409	2.37	-0.161	3.66
TCTTGTAGATCAAGCAGGCTAAGAAAGCCTGAGT	1.46	0.173	-0.469	1.11	-0.6	-0.424	-0.306	-0.588	-1.2	-0.756
GGAACGAGGGCAAGTTGATTGCAGAGTTTGATGG	3.51	2.76	0.164	-0.675	0.268	0.704	0.465	0.608	-0.397	2.69
CGAACTAGGTCAGAACGGGACAGTGAAGGATGAT	6.92	7.17	2.46	2.6	1.57	0.217	-0.225	0.856	-0.237	2.75
AGAATGAGGTTATACGTAGATCAGTGAAGAAAGT	3.57	2.11	1.37	1.44	0.559	1.15	0.463	1.56	0.81	1.39
TCATATCGGTAAAAGGTGAAAGTCGGTGTGGTAA	3	3.46	0.579	1.77	2.19	1.25	0.807	2.24	1.92	1.97
ATCTCTAGGTAAAAGTTCAGTCAATCCCGAGGAT	2.32	4.22	1.46	1.49	1.74	2.36	2.13	1.68	1.1	2.64
GATACTGGGTCAGCTAGAGGCCAGAGTATGGAAA	5.49	5.95	0.246	-0.167	1.24	1.15	-0.114	2.03	-0.28	3.26
CGAACTAGGTCAAGGTCAGTGAATCTCCGCACGC	7.95	8.28	1.6	0.259	3.84	3.45	1.03	3.61	1.62	4.86
GCTGCTAGGTCAACTGATGGTCAGCTGAAGCTCG	4.69	3.93	-0.679	-0.202	1.06	1.45	-0.515	2.72	-0.515	4.31
GATACAGGGTCAGCTAGAGGCCCGAGTATGGAAA	0.969	2.18	-0.156	-0.833	1.37	1.72	-0.766	2.93	-0.152	3.83
CGAACTAGGTCATTGACAAGACAGTGAATAGTAA	8.29	8.45	3.1	1.15	0.882	1.26	0.00701	1.79	0.336	3.61
